# Screening results deposited in PubChem BioAssay by National Center for Advancing Translational Sciences (NCATS).
# Sampled rows, rich in hits. Any-hit rate of the full collection: about 0.51%.
# Epigenetic reg – epigenetic control regulation, reporter derepression; 280,000 tested, 0.2% active; Potency, µM (top dose mostly 53.9 µM), for inactives: at the top dose GFP activation, hits mostly activators; murine LDR cells, GFP reporter derepression, 30 h; AID 1865; also: % of control where 0% means no effect; nearly all actives have a fitted effect of over 60% in size
#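 In this reporter-derepression format, murine cells bearing a silenced integrated CMV-GFP locus incubate with test compound (30 h, 37 C), then are washed and imaged; fluorescent objects of 20–120 um count as induced cells.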
# Vif-A3G inh – Vif-A3G binding inhibition; Q9HC16; HeLa A3G-eYFP + Vif (tagged APOBEC3G with the HIV-1 protein that degrades it), YFP fluorescence, overnight; Potency, µM (titrated, usually from 46.1 µM), without a hit: top-dose activity, negative = active, hits mostly inhibitors; 410,000 tested, 0.076% active; AID 602310; also: % is scaled to controls: 0 for no effect and ±100 for the full control effect; nearly all actives have a fitted effect of over 60% in size
# Target sequence (Q9HC16 whole entry, looked up): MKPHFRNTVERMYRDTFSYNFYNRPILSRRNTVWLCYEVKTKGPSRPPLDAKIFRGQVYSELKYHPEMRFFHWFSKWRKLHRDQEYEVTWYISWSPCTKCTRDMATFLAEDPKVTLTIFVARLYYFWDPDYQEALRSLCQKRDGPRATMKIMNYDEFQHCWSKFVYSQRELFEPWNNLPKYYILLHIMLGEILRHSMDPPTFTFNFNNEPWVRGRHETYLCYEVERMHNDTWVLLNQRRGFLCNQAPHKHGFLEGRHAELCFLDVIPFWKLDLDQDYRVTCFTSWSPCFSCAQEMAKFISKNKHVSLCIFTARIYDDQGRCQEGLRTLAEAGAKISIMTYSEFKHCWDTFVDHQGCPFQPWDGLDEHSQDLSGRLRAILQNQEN
#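 Read-out is eYFP fluorescence (Ex 488/Em 500-530) from Vif-expressing HeLa A3G-eYFP cells; more signal means A3G escaped Vif-mediated degradation. Cells plated overnight, compound pinned in, incubated overnight at 37 deg C.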
# Vif-APOBEC3F blk – inhibitors of Vif-A3F interaction; Potency, µM (series often up to 46.1 µM), for the others: top-dose activity, negative = active; HeLa A3F-eYFP + Vif (tagged APOBEC3F with the HIV-1 protein that degrades it), YFP fluorescence increase; 390,000 tested, 0.2% active; also: % of control where 0% means no effect; nearly all actives have a fitted effect of over 65% in size
#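 HeLa cells stably expressing Vif plus C-terminally eYFP-tagged A3F were seeded, incubated overnight at 37 deg C, dosed with compound, incubated overnight again at 37 deg C. Yellow fluorescence (Ex 488/Em 500-530) reported blocked Vif-mediated A3F-eYFP degradation.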
# PINK1 modulator – changes PINK1 expression; 410,000 tested, 0.2% active; Potency, µM (highest dose often 76.6 µM), inactives show at the top dose activation (PINK1 increase), actives largely listed as activators; PINK1 immunofluorescence, high-content cytometry, 24 h; active = well fitted activation curve with a large enough effect; inconclusive = small, poorly fitted or top-dose-only effect; cell line not stated here; also: % of control where 0% means no effect; nearly all actives have a fitted effect of over 65% in size
#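 PINK1 protein, normally rapidly degraded, was detected by immunofluorescence after 24 hour compound treatment of a stable cell line. Titration data (5 concentrations) came from laser-scanning cytometry, with CCCP-treated wells as controls.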
# * = called active by the depositor; ? = inconclusive; / = no result given; [ ] = dose if it differs, or a comment. Unless noted, calls follow the shape of the dose curve; as a rule, active = well fitted curve in the direction sought with a large enough effect; inconclusive = small, poorly fitted or top-dose-only effect, or another doubt; inactive = no such curve, though single readings can be large; an effect the other way counts as inactive or inconclusive. Potency is read from the fitted curve at half-maximal effect.
SMILES,Epigenetic reg,Vif-A3G inh,Vif-APOBEC3F blk,PINK1 modulator
CCN1/C(=C/c2cccc[n+]2C)Sc2ccc(OC)cc21,/,?,25µM*,25µM*
Cc1cc(/C=C/c2ccccc2)nc2ccccc12,/,-11%,/,/
Cc1cccc2cc3c(N)c(C(=O)N4CCOCC4)sc3nc12,1%,?,22µM*,1%
CCOc1cc([N+](=O)[O-])cc2c1C(=O)Nc1ccccc1O2,?,?,22µM*,8%
COc1ccccc1-c1nn(CCC(=O)Nc2ccc(C)cc2)c2nc(C)cc(C)c12,-4%,-17%,-3%,-4%
COC(=O)c1cc2c(C)c(C)c3ccccn3c-2c1C(=O)OC,?,-7%,?,8%
CCCCN1C(=O)/C(=C/C=C2\SCCN2C)SC1=S,18µM*,?,?,10%
CC1(C)CC(=O)C2=C(C1)N(c1ccc(F)cc1)C(=O)NC2(C(F)(F)F)C(F)(F)F,-1%,-3%,-3%,1%[38.3 µM]
N#C/C(=C(/O)c1cccc(F)c1)c1nc2ccccc2s1,-2%,0%,4%,40µM*
COc1cc2c(=O)c(S(=O)(=O)c3ccc(F)cc3)cn(Cc3ccccc3C)c2cc1OC,-1%,-1%,-11%,4%
CCOc1ccc(Cl)cc1CNCCNCCO,1%,-6%,7%,?
O=[N+]([O-])c1ccc(N2CCN(Cc3ccccc3)CC2)c2c1no[n+]2[O-],/,7.9µM*,?,1%
O=C(O)c1cc(S(=O)(=O)N2CCOCC2)c[nH]1,/,-1%,1%,1%
CCCN(CCO)Cc1cccc(Oc2ccccc2)c1,2%,1%,-2%,-5%[38.3 µM]
CS(=O)(=O)N1N=C(c2cccs2)CC1c1ccccc1O (stereo not drawn),0%,-12%,?,8%
CCNc1ncc2nc(-c3ccc(Cl)cc3)c(=O)n(-c3ccccc3)c2n1,/,/,/,13µM*
COc1ccc(-c2c(C#Cc3ccc(N(C)C)cc3)c3ccccc3n2C)cc1,/,-4%,-4%,18µM*
COc1ccc(CNC(=O)CSc2ncc3c(n2)-c2cc(Cl)ccc2N(Cc2ccccc2)S3(=O)=O)cc1,3%,1%,8%,0%
Cc1ccc(-n2nc3c(N4CCCC(C(=O)NCc5ccccc5C)C4)nnc(C)c3c2C)cc1 (stereo not drawn),-2%,-9%,13µM*,3%
N#CC(C#N)=C(N)CSc1cccc[n+]1[O-],8.9µM*,2%,?,-1%
COc1ccc(Oc2nc3c(C)cccn3c(=O)c2/C=C(\C#N)c2nc3ccccc3[nH]2)cc1,4µM*,/,/,?
N#Cc1c(NC(=O)C2CC(c3ccccc3O)=NO2)sc2c1CCC2 (stereo not drawn),-1%,-1%,-5%,0%
CN1/C(=C\C(=O)Nc2ccc(Cl)cc2)C(C)(C)c2ccccc21,1%,3%,?,?
N#Cc1c(C(F)(F)F)cc(-c2ccco2)nc1SCc1ccccn1,?,?,25µM*,0%[38.3 µM]
CN(CC(=O)Nc1ccc(OC(F)(F)F)cc1)C(=O)Cn1c(=O)cnc2ccccc21,/,1%,12%,4%
SMILES,Epigenetic reg,Vif-A3G inh,Vif-APOBEC3F blk,PINK1 modulator
COc1cccc(Cn2c3ccc(NC(=O)CCc4ccc(F)cc4)cc3c(=O)n2C)c1,/,4µM*,/,10%
COc1cc(/C=C2\SC(=S)N(NC(=O)c3ccccc3O)C2=O)ccc1O,/,-10%,11µM*,1%
Cc1ccc(NC(=O)C(C)Sc2nnc3ccccn23)cc1 (stereo not drawn),/,2%,0%,1%
CCCCNc1c2c3c(cccc3n(C)c1=O)C(=O)c1ccccc1-2,?,1%,?,18%[38.3 µM]
CN(C)c1ccc(NC2=C([N+](=O)[O-])CS(=O)(=O)C2)cc1,16µM*,-3%,-7%,2%[38.3 µM]
Cc1ccc(Sc2c(C#N)c(-c3ccccc3)nn2C)cc1,1%,-30%,-9%,10µM*
Cc1cc(Br)ccc1NC(=S)Nc1cccc([N+](=O)[O-])c1,-1%,-1%,2%,40µM*
CN1/C(=C\C=C(C#N)C#N)C(C)(C)c2ccccc21,25µM*,-2%,11µM*,5%
O=C(Nc1cccc(S(=O)(=O)N2CCCCC2)c1)c1ccccc1NS(=O)(=O)c1ccc(F)cc1,3%,-7%,-3%,14µM*
CCCn1c(SCC(=O)NCC(=O)Nc2ccc(F)c(F)c2F)nc2ccccc2c1=O,/,-5%,0%,0%
FC(F)(F)c1cnc(NNC(=S)Nc2ccccc2Cl)c(Cl)c1,2%,1%,-7%,?
CCCCN(CCCC)S(=O)(=O)c1ccc(C(=O)Nc2sc3c(c2C(N)=O)CCN(CC)C3)cc1,?,?,28µM*,2%
CN(C)c1ccc(/C=C(/C#N)C(=O)Nc2nc3c(s2)CCN(Cc2ccccc2)C3)cc1,/,5.6µM*,?,?
Cc1ccnc(NC(=S)NC(=O)/C=C/c2ccco2)c1,0%,7.9µM*,-6%,18%
Cc1ccc(C(=O)N/N=C(/CC(=O)c2cccs2)C(F)(F)F)cc1,0%,-9%,-5%,45µM*
CCN1/C(=C/c2cc[n+](C)cc2)C=Cc2cc(C)ccc21,?,?,13µM*,10µM*
O=C(Nc1cc(Cl)ccc1-n1cncn1)c1ccc([N+](=O)[O-])s1,/,?,?,5µM*
CCCOc1ccc(C(=O)Nc2cccc(NC(=O)c3ccc(Cl)cc3Cl)c2)cc1,?,13µM*,?,5%
COc1cc(/C=C2/CCC/C(=C\c3cc(O)c(OC)c(Cl)c3)C2=O)cc(Cl)c1O,?,?,6.3µM*,0%
NC(=S)n1[nH]c(-c2ccc([N+](=O)[O-])cc2)c(N=Nc2ccc(O)cc2)c1=O,3%,0%,-2%,1%
O=C(NCC(c1cccs1)N1CCOCC1)c1cc([N+](=O)[O-])ccc1Cl (stereo not drawn),-1%,-1%,3%,-2%
O=c1cc(N2CCOCC2)[nH]c(=O)n1C1CCCCC1,1%,0%,-1%,2%
C(=Cc1c[nH]c2ccccc12)c1nccc2ccccc12,/,?,8.9µM*,2%
Cc1ccc(N2C(=O)[C@@H]3[C@H](C2=O)[C@H]2C=C(C(=O)c4ccccc4)C=CN2[C@@H]3C(=O)c2ccc(Cl)cc2)cc1,0%,-15%,11µM*,0%
O=C(CCc1nc(-c2ccccc2F)no1)Nc1ccc(Oc2ccccc2)cc1,3%,-12%,-6%,?
SMILES,Epigenetic reg,Vif-A3G inh,Vif-APOBEC3F blk,PINK1 modulator
O=C(O)CNC(=O)c1ccc2c(c1)OCCO2,-1%,0%,-3%,13µM*
Cc1ccc(NC(=O)CSc2ccccc2NC(=O)c2cccc(Cl)c2)cc1Cl,0%,-61%,11µM*,1%
Cc1ccccc1/C=C/c1cc[n+](C)cc1,5%,2%,5%,2%
Cc1ccc(S(=O)(=O)Nc2nc3ccccc3nc2N2CCN(c3ccccc3F)CC2)cc1,1%,-1%,-13%,6%
C=C1C(=O)CC2=C1[C@](Cc1ccc(F)cc1)(C(=O)OC)N(C(=O)c1ccccc1)C2,/,/,/,7%
COc1ccc(NC(=O)c2cccc3ccccc23)cc1,/,11µM*,0%,6%
Cc1ccccc1C1=C/C(=C(\SS/C(C(=O)c2ccc(OCC(=O)O)c(Cl)c2Cl)=C2\C=C(c3ccccc3C)SS2)C(=O)c2ccc(OCC(=O)O)c(Cl)c2Cl)SS1,/,4%,0%,35µM*
C=C(C)C(=O)Oc1ccc(N2C(=O)CCC2=O)cc1,22µM*,0%,?,2%
CCCOc1cccc(C(=O)Nc2cccc(NC(=O)c3ccc(Cl)cc3Cl)c2)c1,0%,1%,-5%,1%
